“And” between values parts separate entries of the source, which are not always exact repeats. Identical values can stand only once. Records with an inconclusive call do not appear. Values without a mark were called inactive. The source made the active and inactive calls. Calls come from the whole dose curve; as a rule, active = well fitted inhibition curve with a large enough effect; inconclusive = small, poorly fitted or top-dose-only effect; inactive = flat fitted curve, though single readings scatter.
tested on: HEK293; assay: Cytotoxic Profiling of Annotated Libraries Using Quantitative High-Throughput Screening (AID 1296008); conditions: Five cell lines viability, CellTiter-Glo ATP luminescence, 48-72 h; max response: active compounds read low; note: nearly all actives have a fitted effect of over 60% in size
Method in brief: (§1)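 Compounds were pin-transferred onto cells and incubated 48 or 72 hr at 37 degree Celsius, 95% humidity. CellTiter-Glo was added, plates sat 10 min at room temperature, then ATP-coupled luminescence was imaged as the viability read-out.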
% is set by controls: 0 for no effect and ±100 for the full control effect; potency is the fitted concentration of half-maximal effect.

For `OCCN1CCN(CCCN2c3ccccc3Sc3ccc(Cl)cc32)CC1`, which Potency is on record?
Its Potency is 11.9 µM (active).

For `COc1ccc2cc1Oc1ccc(cc1)C[C@H]1c3c(cc4c(c3Oc3cc5c(cc3OC)CCN(C)[C@@H]5C2)OCO4)CCN1C`, which Potency is on record?
The Potency was 10.6 µM (active) and 7.31 µM (active).

With `CCCn1cnc2c1c(=O)n(CCCCC(C)=O)c(=O)n2C` as the molecule, how does the max response read?
The max response was -11.1%.

`CCN(CC)CCCC(C)Nc1c2ccc(Cl)cc2nc2ccc(OC)cc12` (stereo unspecified) was tested. Which Potency did it give?
Its Potency is 7.5 µM (active) and 3.17 µM (active).

Which Potency does the source give for `CCN(CC)CCNC(=O)c1c(C)[nH]c(/C=C2\C(=O)Nc3ccc(F)cc32)c1C` here?
The Potency was 8.41 µM (active).

For `CC(CN1c2ccccc2Sc2ccccc21)N(C)C` (stereo unspecified), which Potency is on record?
The Potency was 11.9 µM (active).

Which Potency does the source give for `CSc1ccc2c(c1)C(N1CCN(C)CC1)Cc1ccccc1S2` (stereo unspecified) here?
Its Potency is 16.8 µM (active).

How did the max response turn out when `C=Cc1c(C)c2cc3[nH]c(cc4nc(cc5nc(cc1[nH]2)C(C)=C5CCC(=O)O)C(CCC(=O)O)=C4C)c(C)c3C=C` was run?
Its max response is -10.7%.

For `CN(C)CCN(Cc1ccccc1)c1ccccn1`, which outcome is on record?
The outcome was “inactive”.

For `[Cl][In]([Cl])[Cl]`, which max response is on record?
The max response was 1.84%.

With `C[C@]12C[C@H](O)[C@H]3[C@@H](CCC4=CC(=O)CC[C@@]43C)[C@@H]1CC[C@@H]2C(=O)CO` as the molecule, how does the outcome read?
The outcome was “inactive”.

Which outcome does the source give for `O=C(O)CN1C(=O)c2cccc3cccc(c23)C1=O` here?
Its outcome is “inactive”.

For `COC(=O)C1=C(C)NC(C)=C(C(=O)OC)C1c1ccccc1[N+](=O)[O-]`, which max response is on record?
Its max response is -14.4%.

With `CC(=O)O[C@@]12CO[C@@H]1C[C@H](O)[C@@]1(C)C(=O)[C@H](O)C3=C(C)[C@@H](OC(=O)[C@H](O)[C@@H](NC(=O)OC(C)(C)C)c4ccccc4)C[C@@](O)([C@@H](OC(=O)c4ccccc4)[C@H]21)C3(C)C` as the molecule, how does the Potency read?
Its Potency is 0.0021 µM (active).

With `CC(=O)Oc1ccc(C2(c3ccc(OC(C)=O)cc3)C(=O)Nc3ccccc32)cc1` as the molecule, how does the max response read?
Its max response is 1.93%.

How did the Potency turn out when `NC1[C@H]2CN(c3nc4c(cc3F)c(=O)c(C(=O)O)cn4-c3ccc(F)cc3F)C[C@@H]12` (stereo partly specified) was run?
Its Potency is 15 µM (active).

How did the max response turn out when `CC1(C)Oc2ccc(C#N)cc2[C@@H](N2CCCC2=O)[C@@H]1O` was run?
Its max response is -3.16%.

tested on: HaCat; assay: as above; conditions: Five cell lines viability, CellTiter-Glo ATP luminescence, 48-72 h; max response: active compounds read low
Method in brief: as §1

How did the outcome turn out when `CN(C)CCC=C1c2ccccc2CCc2ccccc21` was run?
The outcome was “inactive”.

Which results are given for `NC(=O)N/N=C/c1ccc([N+](=O)[O-])o1`?
max response: -0.194%; outcome: inactive

How did the outcome turn out when `COc1ccc2cc1Oc1ccc(cc1)C[C@H]1c3c(cc4c(c3Oc3cc5c(cc3OC)CCN(C)[C@@H]5C2)OCO4)CCN1C` was run?
The outcome was “inactive”.

Which max response does the source give for `CCCn1cnc2c1c(=O)n(CCCCC(C)=O)c(=O)n2C` here?
Its max response is -0.92%.

Which max response does the source give for `CCN(CC)CCSC(=O)C(c1ccccc1)c1ccccc1` here?
Its max response is -3.95%.

`CNCCCC1c2ccccc2C=Cc2ccccc21` was tested. Which max response did it give?
Its max response is -1.18%.

Which outcome does the source give for `CC1=C(CC(=O)O)c2cc(F)ccc2/C1=C\c1ccc(S(C)=O)cc1` (stereo unspecified) here?
The outcome was “inactive”.

For `CC(CN1c2ccccc2Sc2ccccc21)N(C)C` (stereo unspecified), which max response is on record?
The max response was 3.18%.

With `CC(CN(C)C)CN1c2ccccc2CCc2ccccc21` (stereo unspecified) as the molecule, how does the max response read?
Its max response is 2.23%.

For `CSc1ccc2c(c1)C(N1CCN(C)CC1)Cc1ccccc1S2` (stereo unspecified), which outcome is on record?
The outcome was “inactive”.

How did the max response turn out when `CNCC(O)c1ccc(O)c(O)c1` (stereo unspecified) was run?
Its max response is -0.0091%.

How did the outcome turn out when `C=Cc1c(C)c2cc3[nH]c(cc4nc(cc5nc(cc1[nH]2)C(C)=C5CCC(=O)O)C(CCC(=O)O)=C4C)c(C)c3C=C` was run?
The outcome was “inactive”.

How did the outcome turn out when `CN(C)CCN(Cc1ccccc1)c1ccccn1` was run?
Its outcome is “inactive”.

Which max response does the source give for `OCc1cc(C(O)CNCCCCCCOCCCCc2ccccc2)ccc1O` (stereo unspecified) here?
Its max response is 2.23%.

Which max response does the source give for `C[C@]12C[C@H](O)[C@H]3[C@@H](CCC4=CC(=O)CC[C@@]43C)[C@@H]1CC[C@@H]2C(=O)CO` here?
The max response was 1.38%.

`O=C(O)CN1C(=O)c2cccc3cccc(c23)C1=O` was tested. Which outcome did it give?
The outcome was “inactive”.

For `COC(=O)C1=C(C)NC(C)=C(C(=O)OC)C1c1ccccc1[N+](=O)[O-]`, which max response is on record?
The max response was -2.57%.

For `CC1=C(/C=C/C(C)=C/C=C/C(C)=C/C(=O)O)C(C)(C)CCC1`, which max response is on record?
Its max response is -3.44%.

`CCCCN(CCCC)CC(O)c1cc(Cl)cc2c1-c1ccc(Cl)cc1/C2=C/c1ccc(Cl)cc1` (stereo unspecified) was tested. Which max response did it give?
The max response was -7.84%.

For `CC(=O)Oc1ccc(C2(c3ccc(OC(C)=O)cc3)C(=O)Nc3ccccc32)cc1`, which max response is on record?
Its max response is -16.5%.

For `CN1CCCCC1CCN1c2ccccc2Sc2ccc(S(C)=O)cc21` (stereo unspecified), which outcome is on record?
The outcome was “inactive”.

How did the outcome turn out when `CN1CCN(C2Cc3ccccc3Sc3ccc(Cl)cc32)CC1` (stereo unspecified) was run?
Its outcome is “inactive”.

For `O=C1Nc2ccc(Cl)cc2[C@@](C#CC2CC2)(C(F)(F)F)O1`, which outcome is on record?
Its outcome is “inactive”.

Source: PubChem BioAssay (NCATS)
